Measured values published in ChEMBL document CHEMBL3988442, “University of Dundee, Small-Polar-MMV Screening Library” (2021).
The campaign covered roughly 48,000 compounds. About 13,000 (27%) showed an effect of 50% or more. The list shows a part of the results.

test system: Wolbachia pipientis; assay: Anti-Wolbachia Cell-Based Screen; type: functional; set-up: scale not given: in the data most compounds retested in dose-response had high values; settings: 5 µM

| SMILES | Percent Effect [%] |
| --- | --- |
| CCN1CCN2CCCN(S(=O)(=O)c3ccc(S(C)(=O)=O)cc3)C2C1=O (stereo not drawn) | 10.86 |
| CCC(CC)n1nc(C)cc1NC(=O)C1CCOC1 (stereo not drawn) | 10.26 |
| O=C(c1ccncc1)N1CCCn2nnc(Cn3cccn3)c2C1 | 4.632 |
| Cc1nn(C)c(C)c1NC(=O)CNc1ccc(F)c(C(F)(F)F)c1 | -4.336 |
| CCc1n[nH]c(C2CN(C(=O)c3ccsc3)CCO2)n1 (stereo not drawn) | -7.314 |
| CC(C(=O)Nc1ccc(N2CCCCC2)nc1)n1ccnc1 (stereo not drawn) | 105.1 |
| COc1ccc(CN2CC[C@H]3[C@H]2CC(=O)N3Cc2cccc(C)n2)cc1.O=C(O)C(F)(F)F.O=C(O)C(F)(F)F | 96.36 |
| Cc1oc(NC(=O)C(C)N2CCN(CCO)CC2)c(C#N)c1C (stereo not drawn) | 14.13 |
| CC(C)(C)C(O)CN1CCN(CC(=O)NC(C2CC2)C2CC2)CC1 (stereo not drawn) | 12.33 |
| CCOC(=O)[C@@H]1[C@@H](O)C(=O)N(C)C12CCN(C(=O)OC)CC2 | 81.26 |
| CC(C)(C)n1nnnc1CN(Cc1ccccc1)Cc1ccccc1Cl | 144.9 |
| O=C(O)C(F)(F)F.O=C(c1ccc(O)cc1)N1C[C@@H]2OCCN(c3ncccn3)[C@@H]2C1 | 101.3 |
| CCc1c(C(=O)N2CCN(CC(N)=O)CC2)cnn1C(C)(C)C | 15.08 |
| CC(C)n1ccc(-c2cc(C(=O)NC3CC3)c3ccccn23)n1 | -8.678 |
| N#Cc1cc(F)ccc1CN1CCCCC1Cn1cncn1 (stereo not drawn) | 7.796 |
| CC(C)(C#N)c1ccc(NS(=O)(=O)CC2CCCCO2)cc1 (stereo not drawn) | -23.28 |
| O=C(C1CC=CC1)N1CC[C@H]2[C@@H]1CCC(=O)N2c1ccccc1 | -0.4954 |
| Cc1noc(-c2ccc(N3CCCC(C(=O)N4CCSCC4)C3)nc2)n1 (stereo not drawn) | -16.11 |
| COc1cccc(N2CCN(CC[C@H](O)c3ccccc3)CC2=O)c1 | -29.06 |
| COC(=O)c1ccc(F)c(S(=O)(=O)Nc2ccc(C(N)=O)cc2)c1 | 8.532 |
| O=C(c1ccoc1)N1CCc2ncnc(NCc3ccccn3)c2CC1 | 2.356 |
| CCO[C@H]1CN(CC2CCOCC2)[C@@H]2CCCO[C@H]12.O=C(O)C(F)(F)F | 93.44 |
| Cc1[nH]c(=O)sc1S(=O)(=O)N1CCCC1C(=O)NC1CC1 (stereo not drawn) | 0.9374 |
| Cc1cc(C2CCCN(Cc3cccnc3)C2)n[nH]1 (stereo not drawn) | -3.647 |
| CN1C(=O)CCC12CCN(S(=O)(=O)c1ccccc1)CC2 | -37.9 |
| O=c1oc(-c2ccc(F)cc2)nn1CN1CCN(C2CCCC2)CC1 | -7.879 |
| CC(C)CC(=O)N1CC(=O)c2sc(NC3CCCCC3)nc2C1 | 104.9 |

| SMILES | Percent Effect [%] |
| --- | --- |
| COc1cc2[nH]c(=O)c(CN3CCC[C@@H]3C(N)=O)cc2c(OC)c1OC | -9.081 |
| O=C(O)C(F)(F)F.O=C(O)C(F)(F)F.c1ccc(CN2CCc3nnc(CN4CCCCC4)n3CC2)nc1 | -3.311 |
| COc1ccnc(N2CCN(C(=O)CN3CCCC3=O)CC2)n1 | -1.755 |
| N#CCCCn1nnnc1Cc1ccc(Br)cc1 | -5.124 |
| CNC(=O)NC(=O)CN1CCC(c2c[nH]c3ccc(OC)cc23)CC1 | -6.098 |
| CCc1n[nH]c(C2CN(C(=O)CCc3cccs3)CCO2)n1 (stereo not drawn) | 3.606 |
| Cc1nc(C2CCCN2C(=O)CCn2cncn2)no1 (stereo not drawn) | 102.5 |
| CS(=O)(=O)N1C[C@@H](F)[C@@H](OCc2nc3ccccc3o2)C1 | 18.73 |
| Cc1ccsc1C(=O)N1CC(C(=O)N2CCCC2)C2(CCOCC2)C1 (stereo not drawn) | -0.2023 |
| O=C(CNc1ccc(F)cc1OCC(F)(F)F)NCC(F)(F)F | -7.353 |
| CCN1CCC(CC(=O)N[C@H](C(=O)O)c2cccc(F)c2F)CC1 | 0.01063 |
| CN(CC(=O)NCc1cc2ccccc2o1)S(C)(=O)=O | 6.61 |
| CC(C)N(Cc1ccccc1)Cc1nnsc1Cl | 2.332 |
| O=C(O)c1ccnc(SCc2ccccc2)c1 | 93.4 |
| O[C@@H]1C[C@@H](c2nc(-c3ccc(OC(F)(F)F)cc3)no2)N(CC2CC2)C1 | 9.042 |
| CS(=O)(=O)N1CCO[C@@H]2CN(C(=O)COC3CCCC3)C[C@@H]2C1 | -4.785 |
| NC(=O)c1ccc(N2CCCCC2)c(NC(=O)c2cncc(Br)c2)c1 | 8.346 |
| N#Cc1ccnc(N2CCN(Cc3cccc(F)c3)CC2)c1 | 16.74 |
| Cc1ccc(NC(=O)N(C)Cc2cnn(C)c2)cc1OCC(F)F | -4.297 |
| CCc1ccc(-c2ncc3c(n2)N(C)CCN(CCN(C)C)C3=O)cc1 | 95.82 |
| Cc1nn(C)c(C)c1OCC(=O)N1CCCc2c(F)ccc(F)c21 | -4.523 |
| COCCCn1ccc(NC(=O)NCCCNc2ccccc2)n1 | -2.159 |
| CC(C(=O)N(Cc1ccc(C#N)cc1)CC(F)(F)F)S(C)(=O)=O (stereo not drawn) | -0.5778 |
| Cc1ccc(C)c(NC(=O)Cc2c(C)nc3c(c2C)c(=O)[nH]n3C)c1 | 0.2479 |
| CCN(Cc1ccc(CN(C)C)cc1)C(=O)c1ccncc1O | 4.477 |
| CC(C)OC[C@H]1CCC[C@]12CN(C(=O)C1CCOCC1)CCO2 | 106.2 |
